Results filed as inconclusive are left out. Activity calls are given as the source filed them. Calls follow the shape of the dose curve; as a rule, active = well fitted cell-killing curve with a large enough effect; inconclusive = small, poorly fitted or top-dose-only effect, or effect the other way; inactive = no such curve, though single readings can be large or run the other way.
experiment: qHTS assay to identify small molecule inhibitors of chordoma cells - UCH-1 (AID 1259355); details: UCH-1 chordoma viability, CellTiter-Glo, 48 h, combination; series mostly up to 46.1 µM; activity, negative = inhibition: at the top concentration; also: nearly all actives have a fitted effect of over 55% in size
Description: NIH Chemical Genomics Center [NCGC]
Chordoma is a rare and slow growing tumor that can occur anywhere along the spine, from the base of the skull to the tailbone. Current treatment options for chordoma is surgery and radiation therapy for those who are not candidates for surgery. But chordomas tend to return in the same location or surrounding areas of the original tumor after surgery and/or radiation. Chemotherapy can slow down the progression of the tumor. As chordoma is slow growing, the general cytotoxic agents that kill fast growing cells are ineffective, and some patients have been reported to respond to molecularly targeted drugs.
NCATS Pharmaceutical Collection (NPC) containing approximately 3000 clinically approved and investigational drugs were used to screen at 15 concentrations in a chordoma cell lines, UCH-1, to identify small molecule compounds that can inhibit chordoma cell growth.
NCGC Assay Protocol Summary:
Human chordoma cell line UCH-1 was dispensed at 800 per well in 4uL of culture medium into white solid bottom 1536-well plates (Corning Life Sciences, Corning, NY) using a Multidrop Combi (Thermo Scientific, Waltham, MA) dispenser. The assay plates were incubated at 37 C and 5% CO2 for an overnight, and then 23nL of compounds dissolved in DMSO and positive control were transferred using a Pintool station (Wako, San Diego, CA). Compound treatment was followed by the addition of 1uL of the combination compounds (1uM Auranofin, 500nM each of Camptothecin, Doxorubicin, Rubitecan, and Topotecan) and assay medium to each well of the assay plates using Flying Reagent Dispenser (FRD, Aurora Discovery, San Diego, CA). The assay plates were incubated at 37 C and 5% CO2 for 48hr. Then 5uL of CellTiter-Glo reagent (Promega Corporation, Madison, WI) was added to each well of the assay plates using FRD. After 30min incubation at room temperature, the luminescence signal was quantified using a ViewLux plate reader (PerkinElmer, Shelton, CT).
% is scaled to controls: 0 for no effect and ±100 for the full control effect; potency is read from the fitted curve at half-maximal effect.

Structure (SMILES)	activity, negative = inhibition	Potency
O=C1NCN(c2ccccc2)C12CCN(CCCOc1ccc(F)cc1)CC2	-9.74% (inactive)	
Cc1ncc2n1-c1ccc(Cl)cc1C(c1ccccc1F)=NC2	-18.6% (inactive)	
COc1ccc(C(=O)N2CCCC2=O)cc1	15.5% (inactive)	
C[C@]12CC[C@H]3[C@@H](CC=C4C[C@@H](O)CC[C@@]43C)[C@@H]1CC[C@@H]2O	-14.7% (inactive)	
C=CCN1CC[C@]23CCCC[C@H]2[C@H]1Cc1ccc(O)cc13	17.5% (inactive)	
CC[C@]1(O)CC[C@H]2[C@@H]3CCC4=CCCC[C@@H]4[C@H]3CC[C@@]21C	-10.8% (inactive)	
N#Cc1nn(-c2c(Cl)cc(C(F)(F)F)cc2Cl)c(N)c1S(=O)C(F)(F)F (stereo not given)	-33.6% (inactive)	
CC[n+]1c(-c2ccccc2)c2cc(N)ccc2c2ccc(N)cc21		7.94 µM (active)
O=C(O)c1nn(Cc2ccc(Cl)cc2Cl)c2ccccc12	-4.4% (inactive)	
CNC(=O)NC(O)C(Cl)(Cl)Cl (stereo not given)	-6.39% (inactive)	
Clc1ccc(CSC(Cn2ccnc2)c2ccc(Cl)cc2Cl)cc1 (stereo not given)	-6.96% [at 20.6 µM] (inactive)	
COc1cc(N)c(Cl)cc1C(=O)NC1CN2CCC1CC2 (stereo not given)	-11.7% (inactive)	
CC(C)C(Br)C(=O)NC(N)=O (stereo not given)	-6.34% (inactive)	
C[C@@H]1CC[C@H]2[C@@H](C)C(=O)O[C@@H]3O[C@@]4(C)CC[C@@H]1[C@]32OO4	-9.3% (inactive)	
CCN(Cc1ccc(Cl)nc1)/C(=C/[N+](=O)[O-])NC	-17.6% (inactive)	
C[C@@H]1O[C@@H](O[C@@H]2C=C3CC[C@@H]4[C@H](CC[C@]5(C)[C@@H](c6ccc(=O)oc6)CC[C@]45O)[C@@]3(C)CC2)[C@H](O)[C@H](O)[C@H]1O		0.1 µM (active)
Nc1ccc(N)cc1	7.81% (inactive)	
C[C@H](N)[C@H](O)c1ccc(O)c(O)c1	-28.7% (inactive)	
C#C[C@]1(O)C=C[C@H]2[C@@H]3CCC4=CC(=O)CC[C@@H]4[C@H]3CC[C@@]21CC	-0.144% (inactive)	
c1cc2c(c(N3CCNCC3)c1)OCCO2	-10.1% (inactive)	

Structure (SMILES)	activity, negative = inhibition	Potency
COC(=O)C1=CCCN(C)C1	-7.02% (inactive)	
CC(C)=C[C@@H]1[C@@H](C(=O)OCc2coc(Cc3ccccc3)c2)C1(C)C	-25.6% [at 46.1 µM, with auranofin plus four topoisomerase inhibitors] (inactive)	
CNC(=O)Oc1cccc2ccccc12	-4.55% (inactive)	
C[N+](C)(C)CCOC(=O)C(O)(c1ccccc1)c1ccccc1	-14.7% (inactive)	
CN1C(=O)[C@@H](NC(=O)c2cc3ccccc3[nH]2)N=C(c2ccccc2)c2ccccc21	-21.3% (inactive)	
CC(C)(O)C(Cl)(Cl)Cl	-23.3% (inactive)	
CCC1(c2cccc(O)c2)CCCCN(C)C1 (stereo not given)	-6.93% [at 20.6 µM] (inactive)	
Oc1c(Br)cc(Br)cc1Br	-13.7% (inactive)	
CCS(=O)(=O)C(C)(C)S(=O)(=O)CC	-7.76% (inactive)	
OC(c1ccccc1)(c1ccccc1)C1CCNCC1	1.45% [at 20.6 µM] (inactive)	
COCC(=O)N(c1c(C)cccc1C)C(C)C(=O)OC (stereo not given)	-11.2% [at 46.1 µM, with auranofin plus four topoisomerase inhibitors] (inactive)	
COc1ccc(CN2CCNCC2)c(OC)c1OC	-2.32% [at 20.6 µM] (inactive)	
ClC1=C(Cl)C2(Cl)C(CBr)CC1(Cl)C2(Cl)Cl (stereo not given)	-14.8% [at 46.1 µM, with auranofin plus four topoisomerase inhibitors] (inactive)	
C[C@]12Cc3nonc3C[C@@H]1CC[C@@H]1[C@@H]2CC[C@@]2(C)[C@H]1CC[C@]2(C)O	-19.2% (inactive)	
COP(=O)(OC)C(O)C(Cl)(Cl)Cl (stereo not given)	-4.57% (inactive)	
CCC1(CC)C(=O)NC(=O)NC1=O	-13.9% (inactive)	
C[N+]1(CCC(C(N)=O)(c2ccccc2)c2ccccc2)CCCCC1	-20.1% (inactive)	
CC(C)(C)OC(=O)c1ncn2c1[C@@H]1CCCN1C(=O)c1c(Br)cccc1-2	-6.64% (inactive)	
CCCC(C)C1(CC)C(=O)N=C(S)NC1=O (stereo not given)	-11.3% (inactive)	
CC(Cc1ccccc1)NCc1ccccc1Cl (stereo not given)	-8.49% (inactive)	
